# Screening data (PubChem)
# TTR transcr act = increases transthyretin transcription; 92,000 compounds, 1.3% hits; AID 1117267; activation, % at 16.7 µM; SH-SY5Y TTR promoter Gaussia luciferase, luminescence; 100% = recombinant luciferase protein wells;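 active means activation above the mean of all tested compounds plus 3 SD, cut at about 9.5% in these data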;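 further: cells exposed to compounds for one day before reading; 0% = median of all test compound wells on the plate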
# TTR inh HuH7 = counter-screen for TTR activators: TTR transcription inhibitors in HuH7 cells. 1,100 compounds, 4% hits. shares compounds with TTR transcr act. AID 1117279. HuH7 TTR promoter-Gaussia luciferase reporter, luminescence. inhibition, % at 16.7 µM;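 active means average inhibition above the solvent-only control wells' mean plus 3 SD, cut at about 15% in these data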;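 further: 0% = cells with DMSO only and 100% = cells with inhibitor control FD; inhibitors lower well luminescence so higher value means more inhibition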
# TTR up confirm = confirmation of human transthyretin transcription activators | activation, % at 16.7 µM | SHSY5Y TTR promoter Gaussia luciferase, luminescence; 100% = purified Lucia enzyme wells, no cells | 1,100 tested, under 10 active | shares compounds with TTR transcr act;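 active means mean activation above a set limit taken from the earlier primary screen, cut at about 11% in these data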;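 further: 0% = DMSO-treated cells and 100% = recombinant Lucia luciferase without cells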
# An asterisk follows results filed as active. Shown is part of a subset that was picked to be rich in hits.
SMILES,TTR transcr act,others
CN1CCN(NC(=O)c2ccc(COc3ccccc3Br)o2)CC1,5.0,
CCN(CC)S(=O)(=O)c1ccc(Cc2ncc(C(F)(F)F)cc2Cl)s1,9.9*,TTR inh HuH7=-10.9;TTR up confirm=-0.4
Cc1cc(C(=O)N2CCOCC2)n(-c2ccccc2)n1,0.3,
Cc1c(C(=O)O)cnc2cc(-c3ccc(Cl)cc3)nn12,-0.8,
CC1CCCN(c2cccc3c2S(=O)(=O)N([C@H](C)c2ccccc2)C[C@@H](COCc2ccccc2)O3)C1 (stereo not given in full),-3.0,
Cc1ccc(C(=O)N2CCCC(N3CCN(c4cccc(C(F)(F)F)c4)CC3)C2)s1 (stereo not given),-0.3,
COC(=O)[C@]12C[C@H](CC(=O)N3CCSCC3)C(=O)N(CCc3ccc(OC)c(OC)c3)C1=C[C@H](C(C)C)O[C@@H]2C1CC1,9.2,
C#CCNC(=O)C[C@H]1C[C@@]2(C(=O)OC)C(=C[C@H](COCc3ccccc3)O[C@@H]2C)N(Cc2ccccc2)C1=O,0.5,
CCc1ccc2[nH]c(=O)c(CN(Cc3ccco3)C(=S)NCC3CCCO3)cc2c1 (stereo not given),12.2*,TTR inh HuH7=-24.2;TTR up confirm=1.8
CC(=O)c1ccc(NC(=O)CSCC(=O)Nc2ccc3ccccc3c2)cc1,10.6*,TTR inh HuH7=-26.3;TTR up confirm=4.0
COC(=O)c1cccc(Cn2ccc3ccc(-c4ccc5ccn(C(=O)C6CC6)c5c4)cc32)c1,1.6,
CCOC(=O)C1=C(C)NC(=S)NC1c1ccc(OC(=O)c2ccco2)cc1 (stereo not given),-1.2,
COCCSc1ccccc1C(=O)N1CCCC(C)C1 (stereo not given),20.9*,TTR inh HuH7=-26.0;TTR up confirm=0.1
C[C@@H]1CN([C@@H](C)CO)S(=O)(=O)c2ccc(Br)cc2O[C@@H]1CN(C)S(=O)(=O)c1ccc(F)cc1,-1.4,
CCCCOCCCNC(=O)C[C@H]1C[C@@]2(C(=O)OC)C(=C[C@H](C(C)C)O[C@@H]2C2CC2)N(CCc2ccc(OC)c(OC)c2)C1=O,-0.4,
COC(=O)[C@]12C[C@H](CC(=O)N3CCCC3)C(=O)N(Cc3ccco3)C1=C[C@H](C1CCCC1)O[C@@H]2C,1.6,
O=C(COCc1ccccc1)NC1CCCCN(Cc2ccc(Cl)cc2)C1=O (stereo not given),0.8,
C=CCC[C@@H](Cc1ccc(F)cc1)C(=O)OC[C@@H](Cc1ccccc1)NC(=O)[C@H](CC=C)CC(=O)NCCO,-1.3,
O=C(CSc1ncnc2nc[nH]c12)c1ccc2ccccc2c1,-4.0,
Cc1ccc(OCCn2c(CCNC(=O)c3ccc(F)cc3F)nc3ccccc32)cc1,2.4,
CCCCn1c2c(cc(C(=O)OC)c1=O)C(=O)CCC2,23.5*,TTR inh HuH7=-0.1;TTR up confirm=-0.9
O=C1CN(S(=O)(=O)c2cccc(Br)c2)CCN1,13.9*,TTR inh HuH7=-10.5;TTR up confirm=0.1
CCn1c(=O)cc(N2CCN(c3cccc(C(F)(F)F)c3)CC2)[nH]c1=O,0.8,
C[C@@H]1[C@@H](O)C[C@@]2(C[C@H](O)c3cc(F)ccc3O2)O[C@H]1c1ccccc1Cl,7.6,
CCOc1ccc(N2C(=O)CSC2=S)cc1,-1.8,
SMILES,TTR transcr act,others
CCC(=O)c1ccc(OCCN2CCOCC2)cc1,-1.2,
COc1ccc(-c2nnc(SCc3nc4ccccc4s3)n2C(C)C)cc1,-0.7,
CCOC(=O)N1CCN(c2cc(=O)n(-c3ccc(OC)cc3)c(=O)[nH]2)CC1,9.7*,TTR inh HuH7=-4.1;TTR up confirm=-0.8
Cc1ccc(NC(=O)[C@@H]2CCCN2S(=O)(=O)c2cccc3cccnc23)c(C)c1,1.2,
CN(Cc1ccccc1)C(=O)OCc1cn(Cc2ccc(F)cc2F)nn1,0.2,
COC(=O)CSc1ccc(C#N)c(SCC(=O)OC)c1,1.1,
CC(C)CC1CCCC12NC(=O)NC2=O (stereo not given),1.3,
COCC(=O)Nc1cc(OC)ccc1OC,6.1,
Cc1ccc(C(C)NC(=O)C2CCCC2)cc1C (stereo not given),-1.3,
Nc1ncnc(N)c1NC(=O)c1cc(Cl)c(OCc2ccccc2)c(Cl)c1,0.3,
CCN1CCCCC(NC(=O)COCc2ccccc2)C1=O (stereo not given),-0.9,
O=S(=O)(c1cc(Cl)cc(Cl)c1)N1CCN(c2nc(-c3cccs3)nc3ccccc23)CC1,-1.7,
CCCC1CCC2(CCCN2CCOC(=O)Nc2ccccc2)CC1 (stereo not given),0.3,
O=C(OCC#CCSc1nnc(-c2cccc3ccccc23)o1)c1ccc(Cl)c(C(F)(F)F)c1,0.0,
CC(C)(C)CC(=O)NCc1ccc(F)cc1,15.0*,TTR inh HuH7=-15.5;TTR up confirm=-1.4
O=C(N/N=C/c1cc([N+](=O)[O-])ccc1O)c1cccc2ccccc12,3.0,
C=CC1CN2CCC1CC2C(O)c1ccnc2ccc(OC)cc12 (stereo not given),13.2*,TTR inh HuH7=-7.7;TTR up confirm=2.6
O=C(NCc1ccccc1)OC1CC2CC1[C@H]1CCCCN1C2 (stereo not given in full),-0.4,
CC(C)(C)S(=O)N1C[C@@H]2CC(=O)C(c3ccccc3)=C2[C@H]1CCO (stereo not given in full),-0.8,
COC(=O)[C@]1(C)CN(C(=O)OC(C)(C)C)C2=C1C(=O)C[C@](C)(C(=O)OC(C)(C)C)C2,-0.3,
CCOC(=O)[C@@]12CCCC=C1N(CCc1ccc(Cl)cc1)C(=O)[C@H]2CC(=O)N1CCC(c2ccccc2)CC1,0.4,
